Rows were chosen to be rich in hits. Some 1.8% of all compounds tested hit in one or more screens of this group.
VLA-4 inh: inhibition in a human VLA-4 binding assay; VLA-4 expressing cells, ligand binding flow cytometry; inhibition, % (about 7 µM as worked out from the volumes in the protocol); P13612; AID 2557; 0.2% of 330,000 active; in the data active = inhibition above about 50%
A3A deaminase: blocks human APOBEC3A ssDNA deamination; recombinant A3A, FAM/TAMRA ssDNA deamination fluorescence; inhibition, % at 20 µM; P31941; 0.41% of 330,000 active;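 active = at least 40% inhibition at 20 µM here, with at most 30% in a related deaminase screen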
APOBEC3G inh: inhibitors of human APOBEC3G DNA deaminase. inhibition, % at 20 µM. Q9HC16. 0.28% of 330,000 active. recombinant A3G, ssDNA deamination FAM/TAMRA fluorescence;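 active = inhibition of at least 40% at 20 µM, with no more than 30% in the related APOBEC3A deaminase screen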
CendR NRP1 mod: modulators of CendR peptide binding to human neuropilin-1; O14786; FAM-RPARPAR peptide binding to NRP-1, fluorescence polarization; inhibition, % at 25 µM; 0.85% of 360,000 active;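 active = inhibition or corrected inhibition above about 18%, plus a signal ratio from 0.5 to 1.5, limit read from the data, passing the limit was not always enough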
Target sequence (O14786 whole entry, looked up): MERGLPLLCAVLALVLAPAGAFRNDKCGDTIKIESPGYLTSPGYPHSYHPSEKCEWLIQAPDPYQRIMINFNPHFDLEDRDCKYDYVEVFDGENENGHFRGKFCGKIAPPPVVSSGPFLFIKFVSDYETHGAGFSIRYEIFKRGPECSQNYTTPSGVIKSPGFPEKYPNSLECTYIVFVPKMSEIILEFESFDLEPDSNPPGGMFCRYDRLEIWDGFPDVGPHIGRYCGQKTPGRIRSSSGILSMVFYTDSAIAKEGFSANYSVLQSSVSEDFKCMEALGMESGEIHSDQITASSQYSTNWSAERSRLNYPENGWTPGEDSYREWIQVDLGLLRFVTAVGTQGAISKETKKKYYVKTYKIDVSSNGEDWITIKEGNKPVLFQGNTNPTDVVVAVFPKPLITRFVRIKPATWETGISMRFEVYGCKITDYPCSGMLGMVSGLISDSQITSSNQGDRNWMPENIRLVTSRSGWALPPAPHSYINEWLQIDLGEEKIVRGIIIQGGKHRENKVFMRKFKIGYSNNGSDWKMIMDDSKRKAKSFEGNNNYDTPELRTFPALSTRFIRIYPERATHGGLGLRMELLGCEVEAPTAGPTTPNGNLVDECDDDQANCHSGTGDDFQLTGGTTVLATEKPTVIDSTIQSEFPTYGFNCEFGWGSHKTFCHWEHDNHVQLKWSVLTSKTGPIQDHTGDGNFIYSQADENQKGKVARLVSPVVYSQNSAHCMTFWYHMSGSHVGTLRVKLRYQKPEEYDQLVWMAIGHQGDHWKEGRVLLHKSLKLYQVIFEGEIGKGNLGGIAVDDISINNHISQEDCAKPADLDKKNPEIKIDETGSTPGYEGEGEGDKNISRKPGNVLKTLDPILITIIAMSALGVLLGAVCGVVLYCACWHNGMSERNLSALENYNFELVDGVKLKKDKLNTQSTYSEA
beta cell repl: MIN6 beta-cell proliferation induction | proliferation, % at 10 µM | 0.29% of 330,000 active | MIN6 cells proliferation, ATPlite luminescence, 48 h; cells starved in 0.2% serum; 100% = growth in 10% serum | AID 2380;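 active = compounds whose signal lies at least 3.5 SD above the mean of all wells on their plate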
APOBEC3A confirm: APOBEC3A (human) deaminase inhibition, confirmed | recombinant A3A, ssDNA deaminase UDG fluorescence assay | 63% of 1,400 active | shares compounds with A3A deaminase | inhibition, % at 20 µM;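 active = inhibition reaching a set limit, 80% of the first screen's cutoff, at 20 µM in any replicate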
UDG A3A counter: UDG inhibition in APOBEC3A counter-screen | UDG counterscreen, FAM/TAMRA uracil oligo fluorescence | 1,000 tested, under 10 active | shares compounds with A3A deaminase | inhibition, % at 20 µM | AID 504714; call rule not given here
A3G conf: APOBEC3G (human) deaminase inhibition, confirmed; recombinant A3G ssDNA deaminase, UDG/FAM-TAMRA fluorescence; 72% of 890 active; shares compounds with APOBEC3G inh; AID 493152; inhibition, % at 20 µM;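 active = inhibition reaching a set limit in any replicate at 20 µM, the limit being 80% of the first screen's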
UDG A3G counter: E. coli UDG inhibition in APOBEC3G counter-screen; shares compounds with APOBEC3G inh; UDG counterscreen, FAM/TAMRA oligo fluorescence; inhibition, % at 20 µM; 710 tested, under 10 active; AID 504715;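 active = compounds giving 40% or more inhibition at 20 µM in any one of the three replicates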;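 also: inhibitors lower the FAM signal released by uracil excision and alkaline cleavage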
Numbers stand for hits; 0 = inactive; - = not tested or not shown.

SMILES | VLA-4 inh | A3A deaminase | APOBEC3G inh | CendR NRP1 mod | beta cell repl | A3G conf | UDG A3G counter | others
O=C(Nc1nnc(COc2ccc(Cl)cc2)s1)C1CCCO1 (centres undefined) | 0 | 0 | 45 | 0 | 0 | 21 | 0
S=c1[nH]nc(Nc2ccccc2Cl)s1 | 0 | 0 | 45 | 0 | 0 | 66 | 0
CN1CCN(S(=O)(=O)c2cccc(C(=O)Nc3cc(C(F)(F)F)ccc3N3CCCCC3)c2)CC1 | 0 | 44 | 0 | 0 | 0 | - | - | APOBEC3A confirm=0
COc1ccc(OC)c(C2CC(=O)N3CN(c4ccccc4F)CSC3=C2C#N)c1 (centres undefined) | 0 | 0 | 66.7 | 0 | 0 | 0 | 0
O=C(NCc1cccs1)c1csc([C@@H]2C[C@H](O)[C@@H](CO)O2)n1 | - | - | - | 0 | - | - | -
O=C(COC(=O)c1ccc(O)cc1)c1ccc2c(c1)OCCO2 | - | 0 | 0 | 0 | 0 | - | -
CCOc1ccccc1OCC(=O)Nc1cc(S(=O)(=O)N2CCCCC2)ccc1N1CCN(CC)CC1 | 0 | 60 | 0 | 0 | 0 | - | - | APOBEC3A confirm=55;UDG A3A counter=0
O=C(Nc1ccc(Cl)cc1Cl)c1cccc(N2C(=O)C=CC2=O)c1 | 0 | 0 | 53 | 0 | 0 | 59 | 0
O=C(CN1C(=O)S/C(=C\c2ccc(-c3cc(C(=O)O)ccc3Cl)o2)C1=O)Nc1ccc2c(c1)OCO2 | 0 | 50 | 0 | 0 | 0 | - | - | APOBEC3A confirm=0;UDG A3A counter=0
COc1cccc(C2CC(=O)N3CN(c4ccccc4F)CSC3=C2C#N)c1 (centres undefined) | 0 | 0 | 57.2 | 0 | 0 | 30.8 | 0
CCOC(=O)[C@H]1[C@H]2COc3ccccc3[C@@H]2N2C(=O)CN(CC3CCCO3)C(=O)[C@@]12C (some centres undefined) | 0 | 0 | 0 | 0 | 0 | - | -
CC(=O)c1cccc(OCC(=O)Nc2ccccc2N2CCOCC2)c1 | 0 | 0 | 0 | 0 | 0 | - | -
S=c1[nH]nc(-c2ccco2)n1C1CCCCC1 | 0 | 0 | 44 | 0 | 0 | 84 | 0
N#Cc1c(-c2cccnc2)c2c([nH]c1=S)CCCC2 | 0 | 0 | 50.3 | 0 | 0 | 86.1 | 0
CC(Oc1ccc2c3c(c(=O)oc2c1)CCCC3)C(=O)NCCN1CCOCC1 (centres undefined) | 0 | 0 | 72.7 | 0 | 0 | 0 | 0
COc1ccccc1NC(=O)CSc1nc2[nH]ncc2c(=O)[nH]1 | 0 | 0 | 0 | 0 | 0 | - | -
O=S(=O)(c1ccc(N2CCN(CCO)CC2)nc1)N1CCCCC1 | 0 | 0 | 42 | 0 | 0 | 0 | -
CC1(C(=O)OCC(=O)Nc2cc(S(=O)(=O)N3CCOCC3)ccc2Cl)CC1(Cl)Cl (centres undefined) | - | - | - | 0 | - | - | -
O=C(Nc1nc(-c2ccccn2)cs1)Nc1ccc(F)cc1F | 0 | 0 | 60 | 0 | 0 | 68 | 0
CSc1ccc(S(=O)(=O)N2CCC(C(=O)NCc3ccccn3)CC2)cc1 | 0 | 59 | 0 | 0 | 0 | - | - | APOBEC3A confirm=53;UDG A3A counter=0
COc1cccc(NC(=O)C(=O)NCCCN2CCCC2=O)c1 | 0 | 0 | 0 | 0 | 0 | - | -
Cc1[nH]c(=S)c(C#N)c2c1CCCC2 | 0 | 0 | 50 | 0 | 0 | 83 | 0
O=C1CSC(c2cn(-c3ccccc3)nc2-c2ccccc2)N1Cc1ccco1 (centres undefined) | 0 | 0 | 0 | 0 | 0 | - | -
COc1ccccc1N1CCN(C(=O)c2cccc(S(=O)(=O)NCc3cccnc3)c2)CC1 | 0 | 0 | 0 | 0 | 0 | - | -
CCCCCc1ccc(-c2ccc(/C=C/C(=O)O)cc2)nc1 | 0 | 0 | 89 | 0 | 0 | 0 | -
SMILES | VLA-4 inh | A3A deaminase | APOBEC3G inh | CendR NRP1 mod | beta cell repl | A3G conf | UDG A3G counter | others
c1ccc(-c2onc(-c3ccco3)c2-c2ccc3[nH]ccc3c2)cc1 | 0 | 0 | 0 | 0 | 0 | - | -
CN(CC(=O)Nc1ccccc1Cl)C(=O)Cn1cnc2ccc(Cl)cc2c1=O | 0 | 0 | 0 | 0 | 0 | - | -
CC[N+]1(CC)CC2CCC(C)(C1)C2(C)C (centres undefined) | 0 | 58 | 0 | 0 | 0 | - | - | APOBEC3A confirm=79;UDG A3A counter=0
COc1ccc(C2=NS(=O)(=O)N(C)C(C(=O)Nc3ccc(C)cc3)=C2)cc1 | 0 | 0 | 0 | 0 | 0 | - | -
COC(=O)c1sc(NC(=O)CSc2nnnn2C)nc1C | 0 | 0 | 56 | 0 | 0 | 0 | 0
S=c1[nH]c2cc(Br)cnc2[nH]1 | 0 | 0 | 56 | 0 | 0 | 68 | 0
C=CCC1(Cl)C(=O)C(Cl)=C(N2CCOCC2)C1(OC)OC (centres undefined) | 0 | 0 | 0 | 0 | 0 | - | -
O=C(Nc1nnc(COc2ccc(Cl)cc2)s1)c1ccco1 | 0 | 0 | 71 | 0 | 0 | 43 | 0
Cc1ccnc2nc(C(=O)OCC(=O)N(Cc3ccccc3)C(C)(C)C)nn12 | 0 | 0 | 0 | 0 | 0 | - | -
CCOC(=O)N1CCC(N2C(=O)c3ccc(C(=O)Nc4ccc(OC)c(OC)c4)cc3C2=O)CC1 | 0 | 0 | 0 | 0 | 0 | - | -
Cc1cc(Cl)ccc1OCC(=O)OCC(=O)NC1CCS(=O)(=O)C1 (centres undefined) | 0 | 0 | 0 | 0 | 0 | - | -
COc1ccccc1NS(=O)(=O)c1cc(NC(=O)C2CCC2)ccc1N1CCCCC1 | 0 | 0 | 48.9 | 0 | 0 | 76.8 | 0
CC(C)CCOCC(O)CCC(=O)NNC(=S)Nc1ccccc1 (centres undefined) | 0 | 92.1 | 0 | 0 | 0 | - | - | APOBEC3A confirm=0;UDG A3A counter=0
COc1ccccc1NS(=O)(=O)c1cc(N)ccc1N1CCCCC1 | 0 | 0 | 49.0 | 0 | 0 | 62.2 | 0
S=c1[nH]nc(-c2ccc(Br)cc2)n1-c1ccc(Br)cc1 | 0 | 0 | 0 | 0 | 0 | - | -
CCOC(=O)c1ccc2ncc(C(=O)OCC)c(NCCN3CCOCC3)c2c1 | 0 | 0 | 0 | 0 | 0 | - | -
CC1CCN(Cc2c(O)ccc3c2O/C(=C\c2ccco2)C3=O)CC1 | 0 | 97 | 0 | 0 | 0 | - | - | APOBEC3A confirm=36;UDG A3A counter=0
CC(C)CSc1n[nH]c(=S)s1 | 0 | 0 | 42 | 0 | 0 | 90 | 0
COc1ccccc1NCCC(=O)OCC(=O)NCc1ccco1 | 0 | 44.4 | 0 | 0 | 0 | - | - | APOBEC3A confirm=23.8;UDG A3A counter=0
O=C(NC(Cc1ccccc1)C(=O)NCCc1ccccn1)c1ccccc1 (centres undefined) | 0 | 0 | 0 | 0 | 0 | - | -
Cc1nn(S(=O)(=O)c2ccc(C(C)C)cc2)c(C)c1S(=O)(=O)N1CCOCC1 | 0 | 0 | 0 | 0 | 0 | - | -
CCc1c(-c2ccccc2)[n+](=O)c2c(n1[O-])CCC2 | 0 | 0 | 0 | 0 | 0 | - | -
Cc1nnc(N=c2ssnc2Cl)o1 | 0 | 0 | 74 | 0 | 0 | 89 | 0
Cc1ccc(S(=O)(=O)N2C[C@H]3[C@H]4C(=O)N(c5ccccc5)C(=O)[C@H]4CC(=O)[C@H]3[C@@H]2c2cccc3ccccc23)cc1 | - | - | - | 0 | - | - | -
S=c1nc(C2COc3ccccc3O2)[nH][nH]1 (centres undefined) | 0 | 0 | 51.7 | 0 | 0 | 70.9 | 0
Cn1c(-c2cc(Br)ccc2O)n[nH]c1=S | 0 | 0 | 48 | 0 | 0 | 83 | 0
COc1cccc2cc(C(C)N(CCCN3CCOCC3)C(=S)Nc3c(C)cccc3C)oc12 (centres undefined) | 0 | 0 | 0 | 0 | 0 | - | -
